Shown are actives, neighbours in structure and some others; about 19% of the full set was active somewhere.
HT1080 IDH1KD tx = HT-1080 IDH1 knockdown cell toxicity (counter line); AID 686971; HT-1080 IDH1 knockdown viability, ATP luminescence, 48 h; Potency, µM (highest dose often 46.1 µM), inactives show at the top dose activity, negative = toxicity, usual class: cytotoxic; hit rate 2% among 360,000;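 further: potency means the concentration at half of the fitted maximal effect; 0% = DMSO wells and -100% = cell-free medium wells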
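After a 2 h attachment period, IDH1KD HT-1080 cells took pin-transferred compound for 48 h at 37 °C; ATP-based luminescence after 10 min room-temperature reagent incubation reported viability.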
HT1080-NT tox = kills 2HG-producing HT-1080-NT fibrosarcoma cells. HT-1080-NT fibrosarcoma viability, CellTiter-Glo ATP luminescence, 48 h. Potency, µM (series often up to 46.1 µM), without a hit: at the highest dose activity, negative = less viability, hits mostly cytotoxic. hit rate 1.6% among 360,000;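 further: NT is the 2HG producing partner of a matched IDH1 knockdown line; potency means the concentration at half of the fitted maximal effect; 0% = DMSO-treated cells and -100% = media-only wells without cells; nearly all actives have a fitted effect of over 55% in size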
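Viability by CellTiter-Glo luminescence after 48 h compound exposure at 37C of HT-1080-NT cells (750/well, RPMI, 5% FBS). % activity scaled between DMSO wells and medium-only wells, then curve-fitted and categorized by curve class.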
TDP1 cell noCPT = qHTS for Inhibitors of human tyrosyl-DNA phosphodiesterase 1 (TDP1): qHTS in cells in absence of CPT; Potency, µM (titrated, usually from 46.2 µM), for inactives: at the top dose activity change, negative = growth inhibition, usual class: inhibitors; AID 686978, 2013; hit rate 15% among 420,000; DT40 Tdp1-/- hTDP1 cells, no CPT, ATP luminescence, 48 h; further: potency means the concentration at half of the fitted maximal effect; nearly all actives have a fitted effect of over 55% in size
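Luminescent ATP content (CellTiter-Glo) served as the growth readout. Knockout chicken DT40 cells expressing human TDP1 were exposed to compounds without camptothecin for a minimum 48 hr at 37 °C.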
TDP1 cell CPT = growth inhibition of DT40 Tdp1-/-;hTDP1 cells with camptothecin (screen for TDP1 inhibitors); chicken DT40 Tdp1-/-;hTDP1 cells + 20 nM CPT, ATP luminescence, 48 h; Potency, µM (titrated, usually from 46.2 µM), for the others: at the top dose activity change, negative = growth inhibition, actives largely listed as inhibitors; hit rate 12% among 420,000; AID 686979; further: potency means the concentration at half of the fitted maximal effect; nearly all actives have a fitted effect of over 55% in size
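Cell growth measured by CellTiter-Glo luminescence after a minimum 48 h, 37 C compound exposure with 20 nM CPT in Tdp1-knockout DT40 cells stably expressing hTDP1, seeded 400/well; qHTS titration format.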
IL-1B inflam inh = blocks inflammasome-driven IL-1 beta release; THP-1 LPS/ATP IL-1B secretion, AlphaLISA, 16 h; stronger effect = lower value; activity change, % at 57.5 µM; hit rate 4.7% among 360,000; AID 743279; in the data active means activity change below about -50%; inconclusive means mostly about -30% to -49%
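THP-1 cells pretreated 1 hr with compounds (up to 57.5 uM final), then stimulated with LPS (250 ng/mL final) plus ATP (1.25 mM final); secreted IL-1B measured by AlphaLISA after 16 hr, decreased signal indicating inhibition.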
An asterisk follows results filed as active; u = inconclusive; x = no result shown. Unless noted, the call rests on the fitted dose curve; in most records, active means well fitted curve in the direction sought with a large enough effect; inconclusive means small, poorly fitted or top-dose-only effect, or another doubt; inactive means no such curve, though single readings can be large; an effect the other way counts as inactive or inconclusive. Unless noted, on the % scale 0 is the no-effect control and ±100 the full control effect.

SMILES | HT1080 IDH1KD tx | HT1080-NT tox | TDP1 cell noCPT | TDP1 cell CPT | IL-1B inflam inh
COC(=O)c1c(-c2ccc(Cl)cc2)noc1N1CCN(c2ccc(F)cc2)CC1 | x | x | 20.6µM* | 20.6µM* | x
CCc1nc2c(c(=O)c3ccccc3n2C)c(=O)n1C1CCCCCC1 | -21.6% | -17.8% | 16.4µM* | u | -7.0
CC(C)C1Oc2ccccc2N(CC(=O)NCCCN2C(C)CCCC2C)C1=O (centres undefined) | 15.7% | -0.6% | 11.8% | 13.0% | -4.3
Nc1nc(Nc2cccc(F)c2)nc(NCc2ccco2)c1[N+](=O)[O-] | 25.9µM* | 9.2µM* | u | -78.6% | -3.9
COC(=O)[C@]1(C)CCC[C@@]2(C)C3CC[C@@]4(C)C[C@]3(CCC21)CC(=O)N4Cc1ccc(OC)cc1 (some centres undefined) | -12.4% | -15.4% | 6.51µM* | 11.6µM* | u
CS(=O)(=O)c1ccc(-c2cccc(NC(=O)COc3ccc(Cl)cc3)c2)nn1 | u | -26.1% | 15.8% | -1.0% | -2.3
CC1(NC(=O)CCc2ccccc2)CCN(CCCc2ccccc2)C1=O (centres undefined) | 13.9% | 5.9% | u | 14.6µM* | 23.6
CCC1(CC)NC(=O)N(CC(=O)Nc2ccc(OCc3ccccc3)cc2)C1=O | -0.7% | -6.8% | 18.4µM* | u | -2.6
COC(=O)[C@]1(C)N[C@H](c2ccc(-c3ccc(OC)cc3)cc2)[C@@H]2C(=O)N(C)C(=O)[C@@H]21 | -14.7% | -5.8% | -14.4% | -8.8% | -2.0
NS(=O)(=O)c1ccc(CCNC(=O)Cn2c(-c3cccs3)cc3ccccc32)cc1 | x | x | u | -29.5% | x
COc1ccc(CSC(=S)NNc2ccccc2)cc1 | 13µM* | u | 18.4µM* | u | 40.5
CCCCCCc1cc2cc(C(=O)Nc3ccc(OC)cc3)c(=O)oc2cc1O | -18.7% | -9.5% | 5.8µM* | 7.31µM* | 15.4
Cc1ccc(C(=O)Nc2ccc3c(c2)CCC3)cc1S(=O)(=O)N1CCOCC1 | -1.1% | -8.9% | u | u | u
CCOc1ccc(OCCC(=O)OCC(=O)N2CCN(S(=O)(=O)c3ccc(C)cc3C)CC2)cc1 | 10.2% | -3.3% | -19.7% | u | -8.6
O=C1N=C2N(CCN3CCCCC3)c3ccccc3N2/C1=C\c1ccc([N+](=O)[O-])s1 | 4.5% | 5.4% | u | 9.2µM* | -18.7
CC(C)(C)OC(=O)NCCCC[C@H](NC(=O)c1nc[nH]c1C(=O)N[C@@H](CCCCNC(=O)OC(C)(C)C)C(=O)OC(C)(C)C)C(=O)OC(C)(C)C | 1.0% | 2.5% | 23.1µM* | 14.6µM* | -24.2
COC(=O)C1CCN(Cc2ccc(C)cc2)CC1 | 10.3% | 15.4% | -3.1% | -13.3% | 13.2
N#Cc1ccc(NC(=O)C2=COCCO2)cc1 | -0.8% | -3.2% | u | -6.0% | -11.8
CCCNC(=O)C1(C)CCN(C(=O)COCc2ccccc2)C1 (centres undefined) | u | u | -0.3% | -4.2% | -56.1*
N#Cc1ccc(-c2cccc3nccn23)cc1 | u | u | -13.1% | -5.3% | 0.0
Cc1ccc(OCCNCc2ccccc2)c(C)c1 | -6.2% | -12.5% | u | u | -7.5
C[C@H](CO)N1C[C@H](C)[C@@H](CN(C)S(=O)(=O)c2ccccc2)Oc2c(NC(=O)c3ccncc3)cccc2C1=O | 9.4% | -0.6% | -3.5% | -11.3% | -9.7
CC(=O)C1C(=O)c2c(cccc2[N+](=O)[O-])C1=Nc1ccc(S(N)(=O)=O)cc1 (centres undefined) | -0.4% | -2.0% | u | 18.4µM* | 7.7
COc1ccccc1C(=O)N/C(=C\c1cn(C)c2ccccc12)C(=O)NCCCn1ccnc1 | 3.0% | -0.2% | -5.7% | 33.1% | u
Cn1c(=O)c2c(SCc3cccnc3)nc(C3CC3)nc2n(C)c1=O | -7.5% | -5.4% | u | -21.3% | 6.2
CCCSCCCNC(=O)c1ccc(Cn2c(=O)c3cccn3c3cccnc32)cc1 | x | x | -23.5% | 1.6% | x
COc1ccc(-c2cc(C(=O)N3CCN(c4ncccn4)CC3)c3ccccc3n2)cc1 | -3.4% | 0.5% | u | u | -16.1

Bioassay records from PubChem.
